Compound activity from PubChem.
HT1080-NT tox: qHTS for induction of synthetic lethality in tumor cells producing 2HG: qHTS for the HT-1080-NT fibrosarcoma cell line; HT-1080-NT fibrosarcoma viability, CellTiter-Glo ATP luminescence, 48 h; Potency, µM (titrated, usually from 46.1 µM), most hits filed as cytotoxic; hit rate 1.6% among 360,000; AID 686970, 2013;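 also: NT is the 2HG producing partner of a matched IDH1 knockdown line; nearly all actives have a fitted effect of over 55% in size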
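A 48-hour cytotoxicity screen used HT-1080-NT cells plated 2 hours before compound delivery. ATP-based CellTiter-Glo luminescence measured viability, normalized to DMSO and no-cell controls.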
IL-1B inflam inh: qHTS for Inhibitors of Inflammasome Signaling: IL-1-beta AlphaLISA Primary Screen. hit rate 4.7% among 360,000. THP-1 LPS/ATP IL-1B secretion, AlphaLISA, 16 h; stronger effect = lower value. activity change, % at 57.5 µM; in the data active = activity change below about -50%; inconclusive = mostly about -30% to -49%
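THP-1 cells pretreated 1 hr with compounds (up to 57.5 uM final), then stimulated with LPS (250 ng/mL final) plus ATP (1.25 mM final); secreted IL-1B measured by AlphaLISA after 16 hr, decreased signal indicating inhibition.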
DT40 TDP1 CPT: qHTS for Inhibitors of human tyrosyl-DNA phosphodiesterase 1 (TDP1): qHTS in cells in presence of CPT; Potency, µM (top dose mostly 46.2 µM), actives largely listed as inhibitors; chicken DT40 Tdp1-/-;hTDP1 cells + 20 nM CPT, ATP luminescence, 48 h; hit rate 12% among 420,000; also: nearly all actives have a fitted effect of over 55% in size
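Chicken DT40 Tdp1-/- cells stably complemented with human TDP1 were seeded at 400 cells/well in medium containing 20 nM camptothecin, exposed to pin-transferred compounds, and grown at 37 °C for at least 48 hr. Viability was read as ATP luminescence.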
HT1080 IDH1KD tx: qHTS for induction of synthetic lethality in tumor cells producing 2HG: qHTS for the HT-1080-IDH1KD cell line. HT-1080 IDH1 knockdown viability, ATP luminescence, 48 h. Potency, µM (titrated, usually from 46.1 µM), usual class: cytotoxic. hit rate 2% among 360,000
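Knockdown cells (IDH1KD HT-1080) received compounds 2 h after plating at 750 cells/well and were kept 48 h at 37 °C in 5% FBS RPMI. A CellTiter-Glo luminescence read gave % activity for curve fitting.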
ELG1 DNA repair: qHTS screen for small molecules that inhibit ELG1-dependent DNA repair in human embryonic kidney (HEK293T) cells expressing luciferase-tagged ELG1; HEK293T ELG1-luciferase reporter, luminescence, 16 h; DNA damage induced by 5-fluorouridine; Potency, µM (doses to about 46.1 µM), hits mostly inhibitors; hit rate 2.3% among 330,000; AID 504467, 2011; also: nearly all actives have a fitted effect of over 55% in size
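Step one: seed 2,000 cells per well. Step two: pin-transfer compound or DMSO alongside 5-fluorouridine. Step three: incubate 16 hr, 37 °C, 5% CO2. Step four: add ONE-Glo, wait 30 min, read luminescence.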
DT40 TDP1 no CPT: qHTS for Inhibitors of human tyrosyl-DNA phosphodiesterase 1 (TDP1): qHTS in cells in absence of CPT; DT40 Tdp1-/- hTDP1 cells, no CPT, ATP luminescence, 48 h; Potency, µM (highest dose often 46.2 µM), actives largely listed as inhibitors; hit rate 15% among 420,000; AID 686978, 2013; also: nearly all actives have a fitted effect of over 55% in size
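Luminescent ATP content (CellTiter-Glo) served as the growth readout. Knockout chicken DT40 cells expressing human TDP1 were exposed to compounds without camptothecin for a minimum 48 hr at 37 °C.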
Numbers stand for hits; - = inactive; ? = inconclusive; . = no result shown. Compounds with a hit are over-represented: about 19% of the library has one in this group of screens. Unless noted, calls follow the shape of the dose curve; as a rule, active = well fitted curve in the direction sought with a large enough effect; inconclusive = small, poorly fitted or top-dose-only effect, or another doubt; inactive = no such curve, though single readings can be large; an effect the other way counts as inactive or inconclusive.

SMILES	HT1080-NT tox	IL-1B inflam inh	DT40 TDP1 CPT	HT1080 IDH1KD tx	ELG1 DNA repair	DT40 TDP1 no CPT
Cn1c2ccccc2c(=O)c2c(=O)n(-c3ccccc3)c(-c3ccc(C(C)(C)C)cc3)nc21	-	-	?	-	-	?
CCN(CC)C(=O)C1=C(C)N(Cc2ccc(F)cc2)C(=O)C(CC(=O)NC(c2ccccc2)c2ccccc2)C1 (stereo not given)	-	?	?	-	.	21µM
COc1cc(/C=N/NC(=O)c2ccc(-n3cccc3)cc2)ccc1O	-	-69	?	-	?	?
Cc1ccc(S(=O)(=O)CC(=O)Nc2nnc(C(C)(C)C)s2)cc1	-	-	-	-	-	-
COc1ccnc(N=CNOCc2ccc(F)cc2Cl)c1C#N	-	?	-	-	-	?
Cc1cccc(-c2nc3c(cnn3-c3ccccc3)c(=O)n2-c2ccc(Cl)cc2)c1	.	.	?	.	.	14.6µM
CCN1C(=O)c2cccc3c(S(=O)(=O)Nc4ccccc4OC)ccc1c23	-	-	11.6µM	-	?	14.6µM
COc1ncnc2c1sc1nc(-c3ccccc3)c3c(c12)CCCC3	-	-	?	-	-	-
COc1ccc(/C=C/c2ccnc3ccccc23)cc1	.	.	11.2µM	.	.	31.6µM
COc1ccc(CNCCC(c2ccccc2)c2ccc3c(c2)OCO3)cc1 (stereo not given)	?	-87	5.8µM	?	-	5.8µM
CC(C)CCNC(=O)Nc1ccc2c(c1)N(C)C(=O)c1ccccc1S2	.	.	15µM	.	.	16µM
CN1CCn2cnc(C(=O)Nc3ccc(Cl)cc3)c2C1=O	-	-	-	-	.	-
COc1ncc2nc(-c3ccccc3)c(=O)n(C3CC3)c2n1	.	.	-	.	.	-
Cc1ccccc1N=C1NC(=O)/C(=C/c2cccn2C)S1	-	-	16.4µM	-	?	23.1µM
CC(C)c1ccc(N(CC(=O)NC(C)(C)C)C(=O)CCC(=O)Nc2nccs2)cc1	-	-	-	-	-	?
CC(C)(C)c1ccc(CC(=O)N2CCC2(C)C(=O)Nc2cccc3c2CCCC3)cc1 (stereo not given)	?	-	?	?	.	?
Cc1ccc(S(=O)(=O)N2CCN(C(=O)c3ccccc3Cc3ccccc3)CC2)c(C)c1	-	-72	?	?	-	?
COc1cc(=O)n2c(c1C(=O)NC(C)c1ccco1)CCN(C(=O)c1cc(C)cc(C)c1)CC2 (stereo not given)	.	.	-	.	.	-
C[C@H]1Cn2cnc(C(=O)Nc3ccccc3)c2C(=O)N1	-	-	-	-	.	-
COc1ccc(C(c2sc3ncnn3c2O)N2CCN(c3ccccc3F)CC2)cc1OC (stereo not given)	-	-	12µM	-	?	21µM
CCN(CCn1cccn1)Cc1cn[nH]c1-c1cccc2ccccc12	-	-	-	-	-	-
CCCCNC(=O)NS(=O)(=O)c1ccc(N)cc1	.	.	-	.	.	-
CC(=O)Nc1ccc(Nc2nc(C)c([N+](=O)[O-])c(N(C)c3ccccc3)n2)cc1	-	?	?	-	21µM	?
CC(C)(C)OC(=O)N1CCN(C(=O)c2[nH]cnc2C(=O)Nc2cccc(Cl)c2)CC1	-	-	?	-	-	-
O=C1NC[C@H](CCCCN2CCN(CCC3CCCCC3)C(=O)C2=O)N(CCc2ccccc2)C1=O	-	-	-	?	.	-
CCOC(=O)C1(CCOc2ccccc2)CCN(Cc2cccc(OC)c2OC)CC1	?	-88.1	?	?	11.6µM	20.6µM
